Assay outcomes: PubChem BioAssay, several laboratories
CYP2C9 activ = activators of human CYP2C9; P11712; recombinant CYP2C9, luciferin-H conversion, luminescence; hits give high values; factor 1 = untreated enzyme, 0 = blocked; activation factor at 5 µM; actives 1.4% (n = 96,000); AID 1024;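 active = activation factor of 2 or more for CYP2C9 at a 5 µM dose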;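 also: 0 = sulfaphenazole-blocked wells and 1 = vehicle-only wells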
Target sequence (P11712 whole entry, looked up): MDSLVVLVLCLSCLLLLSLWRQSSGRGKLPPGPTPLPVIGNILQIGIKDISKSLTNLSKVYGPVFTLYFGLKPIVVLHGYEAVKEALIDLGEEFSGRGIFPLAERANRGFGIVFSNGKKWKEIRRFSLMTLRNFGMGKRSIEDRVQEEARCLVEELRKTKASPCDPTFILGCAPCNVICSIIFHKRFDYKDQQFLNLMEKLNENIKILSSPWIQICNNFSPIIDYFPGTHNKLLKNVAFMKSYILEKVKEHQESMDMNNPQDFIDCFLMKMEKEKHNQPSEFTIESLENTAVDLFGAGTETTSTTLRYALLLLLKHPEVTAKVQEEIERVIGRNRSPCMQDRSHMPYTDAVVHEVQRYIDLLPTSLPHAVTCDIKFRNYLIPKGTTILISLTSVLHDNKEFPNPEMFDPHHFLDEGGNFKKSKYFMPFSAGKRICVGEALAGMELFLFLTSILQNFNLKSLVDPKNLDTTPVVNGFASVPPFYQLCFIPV
CYP2C19 act = cytochrome P450 2C19 (human) activation; P33261; recombinant CYP2C19, luciferin-H EGE luminescence; hits give high values; 0 = fully inhibited enzyme, 1 = untreated enzyme; activation factor at 5 µM; 96,000 tested, under 10 active;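 active = activation factor of at least 2 at 5 µM in the primary screen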;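 also: 0 = wells with 2.5 mM tranylcypromine and 1 = vehicle-only wells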
PostGolgi yeast = growth inhibition of a yeast mutant, post-Golgi transport screen; post-Golgi transport phenotypic cell assay; inhibition, % at 10 µM; actives 0.9% (n = 98,000); AID 739;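 also: yeast cells grown in 1536-well plates; yeast grown about 18 h at 30C before absorbance read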
PostGolgi ctrl = inhibits growth of the yeast control strain | efflux-deficient yeast background strain, growth absorbance A615, 16 h | AID 738 | actives 5% (n = 98,000) | inhibition, % at 10 µM
CYP2C9 inhib = inhibitors of human CYP2C9 | inhibition, % at 5 µM | actives 20% (n = 96,000) | P11712 | CYP2C9 Supersomes, luciferin-H conversion, luminescence;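 active = blocking of liver enzyme CYP2C9 beyond about 50% at 5 µM, limit read from the data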
CYP2C19 inhib = inhibitors of human CYP2C19; P33261; CYP2C19 Supersomes, luciferin-H EGE luminescence, 30 min; inhibition, % at 5 µM; actives 21% (n = 96,000); AID 778;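 active = CYP2C19 inhibition above a set limit at 5 µM in the primary screen, cut at about 50% in these data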;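 also: plate controls were negative control wells for no effect and 2.5 mM tranylcypromine positive control for full effect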
The depositor's hits bear a star; . = no result given. This is a sample that favours compounds with a hit; in the whole collection about 32% have one here. Rule as the data show it, unless noted: active = inhibition above about 30%; inactive = the rest.

SMILES	CYP2C9 activ	CYP2C19 act	PostGolgi yeast	PostGolgi ctrl	CYP2C9 inhib	CYP2C19 inhib
FC(F)(F)c1cccc(OCCOCCn2cncn2)c1	0.7	0.1	-1	-3	33	86*
CCN(C(=O)COc1ccccc1)c1nnc(-c2cccnc2)s1	0.7	0.8	-7	8	32	20
CC(C(=O)O)N1C(=O)CSc2ncccc21 (stereo not given)	1	1	-13	4	-3	-4
O=C(c1ccccc1)N(Cc1ccccc1)c1ccccn1	0.7	0.4	4	-7	33	57*
CCn1c(=O)cc(SCC(=O)Nc2ccc3c(c2)OCCO3)c2ccccc21	2*	0.4	-7	-11	-101	61*
O=C(NCCn1ccc2ccccc21)c1ccc2c(c1)OCO2	0.9	0.3	4	3	13	65*
CC1=CC(C)(C)N2C(=O)C3(C(C#N)=C(N)Oc4cc(O)ccc43)c3c(C)c(C)cc1c32 (stereo not given)	0.1	0.1	-2	20	94*	89*
CCOC(=O)Cn1c(=O)c2c(nc(N3CCCCC3)n2Cc2ccccc2)n(C)c1=O	0.7	0.8	11	19	31	17
CCC(C)(NC(=O)CNC(C)=O)C(=O)NC1CCCCC1 (stereo not given)	1.2	1	-7	-7	-18	-1
COc1ccc(N(CC(=O)NN=C2CCCCCCC2)S(=O)(=O)c2ccccc2)cc1Cl	0.8	0.7	3	8	21	32
O=S(=O)(/N=C(/Nc1ccc(F)cc1F)c1ccc(Cl)cc1)c1ccccc1	1	1.1	22	0	0	-6
O=C1[C@@H]2Cc3ccccc3CN2C(=O)N1c1cccc(F)c1	1	1	9	23	2	1
Cc1ccc(C(C)C)c(OCC(O)CN2CC(C)OC(C)C2)c1 (stereo not given)	1	0.6	6	9	0	35
COc1ccc(S(=O)(=O)N2CCC(C(=O)NC3CC3)CC2)cc1Cl	1.3	0.2	7	8	-34	78*
Cn1c(C(O)c2ccc3c(c2)OCO3)nc2ccccc21 (stereo not given)	0.4	0	1	0	62*	97*
O=C(NCC(c1cccs1)N1CCOCC1)c1ccc(Cl)s1 (stereo not given)	0.5	0.3	-4	2	54*	72*
CCOc1ccccc1NC(=O)Cn1c(=O)n(CCC(=O)NC2CCCC2)c(=O)c2ccccc21	0.3	0.6	-9	6	74*	40
O=C(COC(=O)c1ccc2c(c1)OCO2)NCc1ccc2c(c1)OCO2	1.2	0.6	-3	5	-23	40
O=CN1CCN(C(=O)c2ccccc2F)CC1	1.2	1	13	-1	-19	0
NC(=O)c1nsnc1-c1ccccc1O	0.8	1	7	-2	16	-4
COC(=O)C1=C(C)OC(N)=C(C#N)C1c1cc(OC)c(OCC(N)=O)cc1Cl (stereo not given)	0.5	1	0	3	47	-1
CCOc1ccccc1NC(=O)CSc1nnc(-c2ccco2)n1Cc1ccco1	0.4	0.1	19	8	58*	86*
CCOC(=O)c1oc2ccccc2c1NC(=O)c1cccc(OC)c1OC	0.3	0.3	15	46*	66*	67*
CC(C(=O)NCC1CCCO1)N(C(=O)c1snc(C(N)=O)c1N)c1ccccc1 (stereo not given)	1	0.9	2	30*	0	7
COc1cc(C2C(C#N)=C(C)NC3=C2C(=O)CC(C)(C)C3)ccc1OCCO (stereo not given)	0.5	0.9	0	8	47	14
SMILES	CYP2C9 activ	CYP2C19 act	PostGolgi yeast	PostGolgi ctrl	CYP2C9 inhib	CYP2C19 inhib
COc1cccc(OCC(=O)Nc2ccccc2NC(C)=O)c1	1	0.2	6	2	-2	76*
Cc1cccc(N2CCN(CC(=O)Nc3nccs3)CC2)c1C	0.4	0.2	39*	1	62*	82*
COc1ccc2nc(SCC(=O)NC(C)C)[nH]c2c1	0.9	0.6	9	28	11	42
O=C1CCC(/C=C/c2ccccc2)=NN1Cc1ccccc1Cl	0.5	0.7	-16	39*	49	34
CCn1c(SCC(=O)C(C)(C)C)nnc1-c1cccnc1	1.1	1.2	-7	3	-13	-16
O=C(c1ccncc1)c1nccn1-c1ccccn1	0.2	0.2	11	2	81*	75*
COc1cccc(-n2cnnn2)c1	1.1	1.1	2	6	-11	-8
CC(C)N1CC(C(=O)Nc2nc3ccccc3s2)CC1=O (stereo not given)	1	1.1	2	4	4	-8
O=c1c2nnn(Cc3ccccc3)c2ncn1C/C=C/c1ccccc1	0.9	0.9	-10	8	11	9
CC(C)(C)NC(=O)CN(C(=O)C1CSC(=O)C1)c1ccc2c(c1)OCCO2 (stereo not given)	1.2	1.1	5	-7	-23	-7
CCN(CCCNC(=O)C1CCCN(S(=O)(=O)c2cnc[nH]2)C1)c1ccccc1 (stereo not given)	0.5	0.2	5	0	52*	78*
CCCc1ccc(S(=O)(=O)NCCc2ccncc2)cc1	0	0	7	10	98*	99*
CCOc1ccc2nc(NCCNC(=O)C(C)C)c(C)cc2c1	0.1	0.2	-4	0	94*	77*
O=C1CN(C(=O)CCCc2c[nH]c3ccccc23)c2ccccc2N1	0.9	0.5	4	-2	7	50*
O=C(Nc1cccnc1)C(Cc1ccccc1)n1cccc1 (stereo not given)	0.6	0.7	-1	20	36	30
COc1cc(Cl)cc(NC(=O)CCN2CCN(C)CC2)c1	1.1	1.1	11	4	-13	-11
Brc1ccccc1OCCCn1cnc2ccccc21	0.4	0.4	0	30*	60*	58*
CC1CN(c2nc(-c3ccc(Br)cc3)nnc2-c2ccccc2)CC(C)N1 (stereo not given)	0.9	0.9	-3	1	12	8
Cc1ccccc1N=C(NOCc1ccc(Cl)cc1Cl)c1nonc1N	0.3	0.6	-5	35*	70*	44
O=C(Nc1cccnc1)c1cccc(S(=O)(=O)N2CCOCC2)c1	0.9	0.9	-2	3	8	10
CCC1CCCCN1C1Sc2ccc(C(=O)OC)cc2NC1=O (stereo not given)	0.9	0.7	8	40*	12	34
